In the library only some 1.5% were active in any assay of this set; here they are far more common.
MCL1 BIM primary = inhibitors of human MCL1 binding to BIM-BH3 peptide | 0.68% of 320,000 active | AID 2057 | inhibition, % at 10.9 µM | GST-MCL1 / FITC-Bim-BH3 fluorescence polarization | Q07820;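 active means inhibition above the mean inhibition of all tested compounds plus 3 SD, set per campaign, cut at about 40% in these data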;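 further: higher means more loss of mP so more displacement of Bim peptide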
Target sequence (Q07820 whole entry, looked up): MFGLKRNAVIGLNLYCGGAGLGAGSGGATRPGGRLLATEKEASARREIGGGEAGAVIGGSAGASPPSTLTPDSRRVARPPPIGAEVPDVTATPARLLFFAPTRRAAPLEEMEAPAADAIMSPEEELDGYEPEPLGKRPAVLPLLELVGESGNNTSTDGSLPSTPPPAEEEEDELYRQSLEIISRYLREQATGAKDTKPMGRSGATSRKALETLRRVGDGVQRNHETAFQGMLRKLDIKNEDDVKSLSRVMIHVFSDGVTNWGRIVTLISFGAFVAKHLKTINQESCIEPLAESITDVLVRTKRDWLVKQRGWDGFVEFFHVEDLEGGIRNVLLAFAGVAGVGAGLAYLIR
EBV gp42 inh = inhibitors of Epstein-Barr virus glycoprotein 42; AID 1085; inhibition, % (tested at 21.74 µM); Fluorescence polarization binding assay, mP read-out; Q1HVG2; 0.42% of 220,000 active; in the data active means inhibition above about 50%
E coli Lon inh = inhibitors of E. coli Lon protease. inhibition, % at 7.94 µM. P0A9M0. AID 602123. purified E. coli Lon protease, fluorescence polarization. 0.42% of 360,000 active; in the data active means inhibition above about 13%, passing the limit was not always enough
BCLXL inh = Bcl-xL (human) inhibition; AID 2129; inhibition, % at 10.9 µM; GST-Bcl-xL / FITC-Bim BH3 peptide fluorescence polarization; 0.7% of 320,000 active; Q07817;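 active means inhibition above the mean of all tested compounds plus 3 SD, cutoff set per campaign, cut at about 30% in these data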;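 further: inhibitors lower millipolarization by displacing the labeled peptide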
GLD-1 TGE inh = GLD-1-TGE RNA interaction inhibition (C. elegans); purified GLD-1 + fluorescein TGE RNA, fluorescence polarization; inhibition, % at 5.96 µM; 0.44% of 320,000 active; AID 2280;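 active means percent inhibition above a per-plate cutoff, the plate mean of test compounds plus 3 SD, cut at about 30% in these data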
MEX-5 binding = C. elegans MEX-5 TCR-2 RNA binding activity; AID 1832; activity score (negative = inhibition of binding), % at 10 µM; 0.38% of 300,000 active; MEX-5/FITC-TCR2 RNA binding, fluorescence polarization; hits give low values; Q9XUB2;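 active means inhibition past about -25% in most replicates, and total fluorescence under double the plate's negative control median, limit read from the data; inconclusive means replicates evenly split on the limit, or fluorescence at least double controls; inactive means too little inhibition in most replicates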
Large screens that a line does not name were inactive.

O=C(N/N=C/c1cc(Cl)cc([N+](=O)[O-])c1O)c1ccccc1NS(=O)(=O)c1cccs1	MEX-5 binding -47
CN(C)c1ccc(/C=C2\CCC/C(=C\c3ccccc3)C2=O)cc1	EBV gp42 inh 119
CSC1=N/C(=C\c2ccccc2F)C(=O)S1	EBV gp42 inh 99
COc1ccc2cc(/C=C3\SC(=S)NC3=O)c(N3CCOCC3)nc2c1	MEX-5 binding -26
Cn1c(N)c(C(=O)NCc2ccccc2)sc1=S	BCLXL inh 34
COc1ccc(S(=O)(=O)N(CC(=O)NCc2cccnc2)c2ccc(C)cc2)cc1OC	none (no result: EBV gp42 inh)
O=C(COC(=O)c1cccs1)NCc1ccco1	none (no result: EBV gp42 inh)
COC(=O)c1ccccc1NC1=C/C(=N\S(=O)(=O)c2ccc(C(=O)O)cc2)c2ccccc2C1=O	MCL1 BIM primary 45.2, BCLXL inh 40.0 (no result: EBV gp42 inh)
CC1CCCC(C)N1C(=O)CSc1nnnn1-c1cccc2c1CCCC2 (stereo unspecified)	GLD-1 TGE inh 55
C=CCn1c(COc2ccc(OC)cc2)nnc1SC(C)C(=O)NC1CC1 (stereo unspecified)	none (no result: EBV gp42 inh, MEX-5 binding)
CC[n+]1c(/C=C/c2ccc(N(C)C)cc2)ccc2ccccc21	MEX-5 binding -27
CC1CCCN(CCCNC(=O)C2CCCN(c3ncnc4c3nc3n4CCCCC3)C2)C1 (stereo unspecified)	none (no result: EBV gp42 inh)
O=C(CSc1nnc(-c2c[nH]c3ccccc23)o1)NCC1CCCO1 (stereo unspecified)	none (no result: EBV gp42 inh, MEX-5 binding)
Cc1onc(-c2ccccc2)c1C(=O)Nc1ccc(S(=O)(=O)NC(C)(C)C)cc1	none
CC1OC(c2ccccc2)OC2COC(c3ccccc3)OC12 (stereo unspecified)	none (no result: MCL1 BIM primary, EBV gp42 inh, BCLXL inh, GLD-1 TGE inh, MEX-5 binding)
COC(=O)CCCC1=CC2=CC(=O)C(C)(OC(=O)c3cccs3)C(=O)C2=CN1c1ccccc1 (stereo unspecified)	none (no result: EBV gp42 inh)
COc1ccc(CNC(=O)C[C@H]2C[C@H](C(=O)N(C(C)C)C(C)C)[C@@]3(C)c4[nH]c5cc(-c6ccco6)ccc5c4CCN3C2=O)cc1OC	none (no result: MCL1 BIM primary, EBV gp42 inh, BCLXL inh, GLD-1 TGE inh, MEX-5 binding)
CN(CC(=O)NCc1ccccn1)S(=O)(=O)c1ccc(Br)cc1	MEX-5 binding -26
CCOC(=O)C(NCc1ccco1)(NC(=O)c1ccc(OC)cc1)C(F)(F)F (stereo unspecified)	EBV gp42 inh 118
N#CC1=C(N)N2C(=C(C#N)C1c1ccccc1)Sc1ccccc12 (stereo unspecified)	EBV gp42 inh 90, MEX-5 binding -33 (no result: E coli Lon inh)
Cc1c2ccccc2nc2ccccc12	none (no result: EBV gp42 inh)
O=C(Nc1nc2ccc(F)cc2s1)c1ccc([N+](=O)[O-])o1	none (no result: MCL1 BIM primary, EBV gp42 inh, BCLXL inh, GLD-1 TGE inh, MEX-5 binding)
C(=N\NC1=Nc2cccc3cccc1c23)/c1ccccc1	EBV gp42 inh 147.7, GLD-1 TGE inh 32.5
COc1ccc(CC2=C(O)c3ccccc3C(=O)C2=O)cc1	none (no result: EBV gp42 inh)
O=C(O)CCCN1C(=O)/C(=C\c2ccc(-c3nc4ccccc4s3)o2)SC1=S	MEX-5 binding -56
CC(C)(C)c1nn(-c2ccccc2)c2[nH]c(=O)c(CNCc3ccco3)cc12	MEX-5 binding -27
Oc1ccccc1C=NC1=NN(c2cccc(C(F)(F)F)c2)CC1	EBV gp42 inh 113
COc1cc(N2CCCC2)c(OC)cc1/C=C(/C#N)c1ccc(Br)cc1	EBV gp42 inh 95
CCc1ccc(NC(=O)C(C)OC(=O)c2ccc(N3CCCC3)c([N+](=O)[O-])c2)cc1 (stereo unspecified)	none
CCc1cccc(C)c1NC(=O)Cn1c(NCCO)nc2ccccc21	none
OCCCNc1ncnc2sc3c(c12)CCN(Cc1ccccc1)C3	MEX-5 binding -28 (no result: EBV gp42 inh)
COc1cc2c(cc1OC)C(c1ccc(-c3ccc(Cl)cc3Cl)o1)=NCC2	MEX-5 binding -36
O=C(/C=C/c1cccs1)N1CCC2(CC1)Oc1ccc(F)cc1C(=O)C21CC(c2ccc(Cl)cc2)=NO1 (stereo unspecified)	BCLXL inh 31
CC(C)c1ccc(/C=C/C(=O)n2nnc3ccccc32)cc1	EBV gp42 inh 85
O=S(=O)(Nc1ncccn1)c1ccc(NC(=S)Nc2ccc(Cl)cc2)cc1	none
CCOc1ccc(OCCC(=O)Nc2ccccc2C(=O)NC2CC2)cc1	none (no result: MCL1 BIM primary, EBV gp42 inh, BCLXL inh, GLD-1 TGE inh, MEX-5 binding)
COc1cccc(-n2c([S-])c(C(=O)Nc3ccc(S(=O)(=O)N4CCOCC4)cc3)[n+]3cc(C(N)=O)ccc23)c1	BCLXL inh 35.7
O=C(O)c1ccccc1NC(=O)C1CCN(S(=O)(=O)c2cccc3nsnc23)CC1	none (no result: EBV gp42 inh)
